This is part of a sample that, as a whole, favours compounds with a hit. Of some 79,000 tested, about 15% had one in any assay. Unmarked numbers belong to inactive results. Activity calls are given as the source filed them. Cut-off read from the data, not from the text of the source: active = growth inhibition above about 70%; inactive = the rest.

The first assay in a line: NCI Yeast Anticancer Drug Screen. Data for the rad50 strain (AID 155).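 Note: 0% = growth of vehicle-only cultures of the same strain.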 Conditions: S. cerevisiae rad50 strain growth inhibition, hits give high values; at 50.0 µM unless noted. A digest of the protocol:
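Yeast carrying a defined DNA repair defect were exposed to test compounds, and growth was compared with vehicle-treated controls to give percent inhibition.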
As for `CC(=O)OC1CCC2(C)C(CCC3C2C(=O)C(OC(C)=O)C2(C)C3CC3OC4(CCC(C)CO4)C(C)C32)C1` (stereo not given), the growth inhibition was -10.5%.

`N.N.N.N.O=C(O)C1OCCOCCOC(C(=O)O)C(C(=O)O)OCCOCCOC1C(=O)O.[Pt+2].[Pt+2]` (stereo not given): the growth inhibition was -33.2%.

With `O=C(O)c1ccccc1SCCO`, the growth inhibition was -1.95%.

Regarding `CC(C)C(=O)NCC[C@@H](CNC(=O)OC(C)(C)C)NC(=O)OC(C)(C)C`, the growth inhibition was 20.1%.

Take `CC1CC(C)OC(c2ccc(Cl)cc2)O1` (stereo not given): the growth inhibition is 20.8%.

In the case of `CCCCCCCCCCCCOC(=O)NC1c2ccccc2Oc2ccccc21`, the growth inhibition was 30.4%.

For the compound `CC1(C)OC2C(/C=C\C(=O)c3ccccc3)OC(n3ccc(=O)[nH]c3=O)C2O1` (stereo not given), the growth inhibition was -36.6%.

In the case of `CC(=NCCCCN=C(C)c1cc(O)cc(Br)c1O)c1cc(O)cc(Br)c1O.[Co]`, the growth inhibition is 17.9%.

Take `CN1C(=O)C/C(=C/[N+](=O)[O-])c2ccccc21`: the growth inhibition was 3.5%.

In the case of `CC(C)=CC(=O)CNC(N)=S`, the growth inhibition is 36.1%.

Regarding `OCC[P+](c1ccccc1)(c1ccccc1)c1ccccc1`, the growth inhibition is 17.6%.

For `CC(C)CCO/N=C(\N)N=C(N)N`, the growth inhibition was -17.4%.

Consider `Cc1ccc(C2SC(N)=Nc3c2c(C)nn3C(=O)c2ccc(Cl)cc2)cc1` (stereo not given), for which the growth inhibition was -36.1%.

Turning to `O=P(O)(O)c1ccc(-c2ccc(I)cc2)cc1`, the growth inhibition is 11.7%.

For `COc1ccc(Br)cc1C1OC(=O)c2c(OC)c(OC)cc([N+](=O)[O-])c21` (stereo not given), the growth inhibition is 33.9%.

Regarding `COc1ccccc1OC(=O)Nc1ccc(S(=O)(=O)NC2CCCCC2)cc1`, the growth inhibition is 12.1%.

For the compound `C=CCc1cc(OC)c2c(c1)C(O)CC(c1ccc(OC)c(OC)c1)O2` (stereo not given), the growth inhibition is 16.5%.

As to `N#CC1C(c2ccc(Cl)cc2)C(C(N)=O)C(=O)NC1(O)c1ccccc1` (stereo not given), the growth inhibition is -1.45%.

With `COc1cc(C2c3cc4c(cc3[C@H](OCCN(C)C)[C@@H]3COC(=O)C23)OCO4)cc(OC)c1O` (stereo not given in full), the growth inhibition was 83.2% (active).

`NC(=O)CC[n+]1ccccc1`: the growth inhibition is 11.1%.

Take `COC(=O)C1=Nc2c(C)nn(-c3ccccc3)c2N=C(c2ccc([N+](=O)[O-])cc2)C1`: the growth inhibition is -18.4%.

As for `CC(C)(C)OC(=O)N1CCC2(CC1)C(=O)NCN2c1ccccc1`, the growth inhibition is 23.4%.

Take `Clc1nc(NCCc2ccccc2)c2ncn(-c3ccccc3)c2n1`: the growth inhibition is 52.9%.

Consider `COc1cccc(N2C(=O)C3c4[nH]c5ccc(C)cc5c4C4CCC(C)CC4C3C2=O)c1` (stereo not given), for which the growth inhibition is -10.7%.

On to `CCOC(=O)C1=C(O)C(=O)C=C(O)C1=N`, for which the growth inhibition is -12.2%.

Regarding `COc1ccc(OC2OC(CO)C(O)C(O)C2O)cc1` (stereo not given), the growth inhibition was 8.9%.

Turning to `CNC(=O)N(CCCCC(NC(C)=O)C(=O)NCc1ccccc1)Cc1ccccc1` (stereo not given), the growth inhibition was -12.3%.

`Cc1cc(NC(=O)C(=O)Cc2nc3ccccc3s2)ccc1Cl`: the growth inhibition is 25.9%.

As to `ClCCN1CCOC1=Nc1ccc2c(c1)CCCC2`, the growth inhibition was -21.2%.

As to `CCCC(=O)CC(=O)Nc1ccccc1`, the growth inhibition was 2.9%.

Take `CCCCCCCCCCCC(O)C(C)(C)C` (stereo not given): the growth inhibition was 23.7%.

For `Cc1ccc(C(CC(=O)C(C)(C)CN2CCCCC2)SCCS(=O)(=O)O)cc1` (stereo not given), the growth inhibition is 7.5%.

With `c1ccc2nc3c(cc2c1)c1c(c2ccccc23)CCCC1`, the growth inhibition is 11.2%.

`CCCCCO.CCCCCO.CCCCCO.CCCCCO.[Ti]`: the growth inhibition was 3.45%.

As to `OCCC1CCCCN1` (stereo not given), the growth inhibition is 9.25%.

As for `CCc1cc(C)c(C)cc1O`, the growth inhibition is -28.8%.

As to `O=CC(O)C(O)C(O)C(O)C(O)C(O)CO` (stereo not given), the growth inhibition was 16%.

For the compound `CC(=O)OC1CCC2(C)C(C1)C(=O)OC1C2CCC2(C)C(C(C)CCCC(C)C)CCC12` (stereo not given), the growth inhibition is 27.4%.

Consider `CCn1c(CCCc2nc3c([nH]2)c(=O)n(C)c(=O)n3C)nc2c1c(=O)n(C)c(=O)n2C`, for which the growth inhibition is 6.65%.

For `C/C(=C\CNc1nc(Cl)nc2nc[nH]c12)CO`, the growth inhibition is -12.3%.

The next assay can be described thus: NCI Yeast Anticancer Drug Screen. Data for the mec2-1 strain (AID 157). Conditions: S. cerevisiae mec2-1 strain, hits give high values; at 50.0 µM unless noted. A digest of the protocol: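 Test agents were screened against the mec2-1 yeast strain, with defined DNA repair or cell cycle alteration. Growth was scored as inhibition against vehicle-only controls.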
On to `CC(=O)OC1CCC2(C)C(CCC3C2C(=O)C(OC(C)=O)C2(C)C3CC3OC4(CCC(C)CO4)C(C)C32)C1` (stereo not given), for which the growth inhibition was -19.9%.

Turning to `N.N.N.N.O=C(O)C1OCCOCCOC(C(=O)O)C(C(=O)O)OCCOCCOC1C(=O)O.[Pt+2].[Pt+2]` (stereo not given), the growth inhibition was -14%.

Take `O=C(O)c1ccccc1SCCO`: the growth inhibition is 18%.

For `CC(C)C(=O)NCC[C@@H](CNC(=O)OC(C)(C)C)NC(=O)OC(C)(C)C`, the growth inhibition was -3.1%.

As for `CC1CC(C)OC(c2ccc(Cl)cc2)O1` (stereo not given), the growth inhibition was 14.5%.

As for `CCCCCCCCCCCCOC(=O)NC1c2ccccc2Oc2ccccc21`, the growth inhibition is 17.6%.

Regarding `CC1(C)OC2C(/C=C\C(=O)c3ccccc3)OC(n3ccc(=O)[nH]c3=O)C2O1` (stereo not given), the growth inhibition was 10.3%.

With `CC(=NCCCCN=C(C)c1cc(O)cc(Br)c1O)c1cc(O)cc(Br)c1O.[Co]`, the growth inhibition was 17.9%.

In the case of `CN1C(=O)C/C(=C/[N+](=O)[O-])c2ccccc21`, the growth inhibition is -1.05%.

As to `CC(C)=CC(=O)CNC(N)=S`, the growth inhibition is 17.9%.

As for `OCC[P+](c1ccccc1)(c1ccccc1)c1ccccc1`, the growth inhibition was 12.1%.

Take `CC(C)CCO/N=C(\N)N=C(N)N`: the growth inhibition was -5.8%.

Regarding `Cc1ccc(C2SC(N)=Nc3c2c(C)nn3C(=O)c2ccc(Cl)cc2)cc1` (stereo not given), the growth inhibition is -42%.

Consider `O=P(O)(O)c1ccc(-c2ccc(I)cc2)cc1`, for which the growth inhibition is -15.5%.

As for `COc1ccc(Br)cc1C1OC(=O)c2c(OC)c(OC)cc([N+](=O)[O-])c21` (stereo not given), the growth inhibition is 5.25%.

For the compound `COc1ccccc1OC(=O)Nc1ccc(S(=O)(=O)NC2CCCCC2)cc1`, the growth inhibition was -10.8%.

For `C=CCc1cc(OC)c2c(c1)C(O)CC(c1ccc(OC)c(OC)c1)O2` (stereo not given), the growth inhibition was 1.25%.

As for `N#CC1C(c2ccc(Cl)cc2)C(C(N)=O)C(=O)NC1(O)c1ccccc1` (stereo not given), the growth inhibition is -5.4%.

Consider `COc1cc(C2c3cc4c(cc3[C@H](OCCN(C)C)[C@@H]3COC(=O)C23)OCO4)cc(OC)c1O` (stereo not given in full), for which the growth inhibition was 87.7% (active).

Regarding `NC(=O)CC[n+]1ccccc1`, the growth inhibition was -29.3%.

As for `COC(=O)C1=Nc2c(C)nn(-c3ccccc3)c2N=C(c2ccc([N+](=O)[O-])cc2)C1`, the growth inhibition was 0.6%.

Regarding `CC(C)(C)OC(=O)N1CCC2(CC1)C(=O)NCN2c1ccccc1`, the growth inhibition was 11.9%.

Consider `Clc1nc(NCCc2ccccc2)c2ncn(-c3ccccc3)c2n1`, for which the growth inhibition was 47.2%.

With `COc1cccc(N2C(=O)C3c4[nH]c5ccc(C)cc5c4C4CCC(C)CC4C3C2=O)c1` (stereo not given), the growth inhibition is -27.4%.

Regarding `CCOC(=O)C1=C(O)C(=O)C=C(O)C1=N`, the growth inhibition is -2.6%.

For `COc1ccc(OC2OC(CO)C(O)C(O)C2O)cc1` (stereo not given), the growth inhibition is -0.1%.

Take `CNC(=O)N(CCCCC(NC(C)=O)C(=O)NCc1ccccc1)Cc1ccccc1` (stereo not given): the growth inhibition was -23.2%.

On to `Cc1cc(NC(=O)C(=O)Cc2nc3ccccc3s2)ccc1Cl`, for which the growth inhibition is 12.7%.

In the case of `ClCCN1CCOC1=Nc1ccc2c(c1)CCCC2`, the growth inhibition was -16.9%.

As for `CCCC(=O)CC(=O)Nc1ccccc1`, the growth inhibition is -6.3%.

Turning to `CCCCCCCCCCCC(O)C(C)(C)C` (stereo not given), the growth inhibition is 10.1%.

Regarding `Cc1ccc(C(CC(=O)C(C)(C)CN2CCCCC2)SCCS(=O)(=O)O)cc1` (stereo not given), the growth inhibition was -7.95%.

For `c1ccc2nc3c(cc2c1)c1c(c2ccccc23)CCCC1`, the growth inhibition was -10.5%.

For `CCCCCO.CCCCCO.CCCCCO.CCCCCO.[Ti]`, the growth inhibition was -33%.

Turning to `OCCC1CCCCN1` (stereo not given), the growth inhibition was -8.4%.

For the compound `CCc1cc(C)c(C)cc1O`, the growth inhibition was -31.6%.

On to `O=CC(O)C(O)C(O)C(O)C(O)C(O)CO` (stereo not given), for which the growth inhibition was 10.7%.

As to `CC(=O)OC1CCC2(C)C(C1)C(=O)OC1C2CCC2(C)C(C(C)CCCC(C)C)CCC12` (stereo not given), the growth inhibition was 3.55%.

Take `CCn1c(CCCc2nc3c([nH]2)c(=O)n(C)c(=O)n3C)nc2c1c(=O)n(C)c(=O)n2C`: the growth inhibition is -38.8%.

`C/C(=C\CNc1nc(Cl)nc2nc[nH]c12)CO`: the growth inhibition is -5.6%.
